BAZ2B block: inhibitors of human BAZ2B bromodomain | Potency, µM (titrated, usually from 114 µM), hits mostly inhibitors | AID 504333 | Q9UIF8 | AlphaScreen BAZ2B-H3K14Ac peptide displacement | 4.4% of 360,000 active; further: nearly all actives have a fitted effect of over 60% in size
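Compounds, titrated to a top concentration of 110 uM, were incubated 30 min at room temperature with preformed BAZ2B/acetyl-K14 H3 peptide complex (50 nM each). Proximity signal was measured by AlphaScreen after 20 min with beads.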
JMJD2A Tudor inh: inhibitors of human JMJD2A Tudor domain | O75164 | AID 504339 | AlphaScreen JMJD2A-Tudor / H3K4me3 peptide binding | 4.4% of 390,000 active | Potency, µM (top dose mostly 114 µM), most hits filed as inhibitors; further: nearly all actives have a fitted effect of over 50% in size
Target sequence (O75164 whole entry, looked up, the tested form may be a part): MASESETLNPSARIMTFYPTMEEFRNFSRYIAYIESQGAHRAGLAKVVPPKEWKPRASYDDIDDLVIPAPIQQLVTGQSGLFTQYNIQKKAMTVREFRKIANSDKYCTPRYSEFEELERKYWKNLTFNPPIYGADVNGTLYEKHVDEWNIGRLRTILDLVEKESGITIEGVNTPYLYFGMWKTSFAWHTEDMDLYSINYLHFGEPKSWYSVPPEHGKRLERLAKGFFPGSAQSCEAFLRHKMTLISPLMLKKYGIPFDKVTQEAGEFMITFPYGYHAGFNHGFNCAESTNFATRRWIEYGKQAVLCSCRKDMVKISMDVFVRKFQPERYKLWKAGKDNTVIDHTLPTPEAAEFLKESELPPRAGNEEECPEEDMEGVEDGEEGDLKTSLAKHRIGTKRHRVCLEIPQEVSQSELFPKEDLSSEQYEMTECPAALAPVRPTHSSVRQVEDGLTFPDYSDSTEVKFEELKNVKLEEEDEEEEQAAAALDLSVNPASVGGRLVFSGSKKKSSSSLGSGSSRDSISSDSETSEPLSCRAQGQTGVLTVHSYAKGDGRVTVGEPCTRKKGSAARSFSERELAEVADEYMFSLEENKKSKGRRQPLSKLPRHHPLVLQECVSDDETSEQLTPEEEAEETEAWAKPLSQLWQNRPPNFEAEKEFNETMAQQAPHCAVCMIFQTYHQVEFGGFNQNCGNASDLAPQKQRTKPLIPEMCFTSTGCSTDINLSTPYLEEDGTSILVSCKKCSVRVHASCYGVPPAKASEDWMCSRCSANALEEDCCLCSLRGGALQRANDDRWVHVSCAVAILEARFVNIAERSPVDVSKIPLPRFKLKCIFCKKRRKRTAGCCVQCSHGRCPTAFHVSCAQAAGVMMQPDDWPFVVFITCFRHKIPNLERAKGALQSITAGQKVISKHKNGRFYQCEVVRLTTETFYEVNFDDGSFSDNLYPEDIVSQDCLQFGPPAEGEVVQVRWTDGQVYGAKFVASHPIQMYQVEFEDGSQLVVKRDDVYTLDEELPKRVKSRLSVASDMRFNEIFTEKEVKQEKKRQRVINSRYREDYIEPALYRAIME
Sfp inh: blocks B. subtilis Sfp PPTase activity; 3.5% of 310,000 active; Biochemical Sfp PPTase activity, qHTS; Q9F4F7; Potency, µM, usual class: inhibitors;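 further: the enzyme is Sfp with the accession as filed and its product quenches rhodamine fluorescence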
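Buffer: 50 mM Hepes-Na pH 7.6, 10 mM MgCl2, 0.01% Nonidet P-40, 0.01% BSA. Enzyme 15 nM, pre-exposed to compound 15 min; substrates then added and fluorescence change tracked over 30 min.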
G9a inh: G9a (human) methyltransferase inhibition. Q96KQ7. G9a H3K9 monomethylation, AlphaScreen, 2 h. Potency, µM (series often up to 102 µM), hits mostly inhibitors. 8.8% of 350,000 active. AID 504332; further: nearly all actives have a fitted effect of over 75% in size
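Readings reflect AlphaScreen signal from monomethyl-H3K9 antibody detection. HMT at 20 nM; substrate b-H3K9 500 nM; cofactor SAM 20 uM; 2 h RT reaction; compounds tested as titrations in qHTS with 15 min preincubation.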
HP1b chromo inh: HP1-beta chromodomain-methylated histone interaction inhibition; P83916; Potency, µM (doses to about 114 µM), hits mostly inhibitors; 0.56% of 390,000 active; AlphaScreen HP1-beta / biotin-H3K9me3 peptide binding; further: nearly all actives have a fitted effect of over 70% in size
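HP1-beta protein (50 nM final) preincubated 30 min at room temperature with biotinylated H3(1-18)K9me3 peptide (50 nM) in PBS pH 7.4, 0.01% Tween-20, then compound added for 30 min. AlphaScreen streptavidin donor/nickel chelate acceptor beads (10 ug/mL final), 30 min dark, luminescence read.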
Each line names hits and unclear results; the compound was inactive in the other large screens; ! = not confirmed by another sample. In the library only some 12% were active in any assay of this set; here they are far more common. The call rests on the fitted dose curve; in most records, active means well fitted curve in the direction sought with a large enough effect; inconclusive means small, poorly fitted or top-dose-only effect, or another doubt; inactive means no such curve, though single readings can be large; an effect the other way counts as inactive or inconclusive.

CCN(CC)C(=O)Cn1cc(C(=O)C(=O)N2CC=C(c3ccccc3)CC2)c2ccccc21	G9a inh 50µM
CCOC(=O)c1c(NC(=O)CSc2cn(CCNC(=O)c3ccc(OCC)cc3)c3ccccc23)sc2c1CCC2	none (no result: Sfp inh)
Clc1ccc(N2CCN(Cc3nnc(-c4ccc5c(c4)OCO5)o3)CC2)cc1	none (no result: Sfp inh)
CC(C)CCC(CC(C)O)c1n[nH]c(=S)n1-c1ccccc1 (stereo not given)	JMJD2A Tudor inh 8.9µM, G9a inh 6.3µM
Cc1ccc(N2CC(=O)N(NC(=O)c3sc4nc(C)cc(C)c4c3N)CC2=O)cc1	JMJD2A Tudor inh inconclusive, G9a inh inconclusive
CC(NC(=O)C(C)N1C(=O)c2ccccc2C1=O)c1ccccc1 (stereo not given)	none
COCCSc1ccccc1C(=O)Nc1ccc([N+](=O)[O-])cc1OC	G9a inh 22.4µM
CC(C)CN(CCOc1cccc(N2C(=O)C3=C(CCCC3)C2=O)c1)CC(C)C	none
O=C(CSc1ccc2ccccc2c1)Nc1ncccn1	G9a inh 44.7µM
Cc1cc(SCC(N)=O)nc(SCC(=O)c2ccccc2)n1	Sfp inh 45µM, G9a inh 28µM
CCC(NC(=S)Nc1ccccc1)C(=O)O (stereo not given)	none
COc1ccc(CCC(=O)Nc2sccc2C#N)cc1	G9a inh inconclusive (no result: BAZ2B block)
Cc1ccc(NC(=O)c2csc(-c3ccccc3)c2C)cc1	none
Cc1cccc(NC2=NC3(CCCCC3)N=C(N)N2)c1	none (no result: BAZ2B block, Sfp inh, G9a inh)
O=C(O)c1cnc2[nH]c3ccccc3n2c1=O	JMJD2A Tudor inh inconclusive, G9a inh 50.1µM
Cc1cc(NC(=O)CCc2ccc(-c3ccccc3)o2)no1	none (no result: G9a inh)
O=C(c1ccc([N+](=O)[O-])cc1)N1CCSC1c1ccc(Br)cc1 (stereo not given)	BAZ2B block inconclusive, G9a inh inconclusive, HP1b chromo inh 16µM
O=C(CCc1nc(-c2ccccc2F)no1)NCCN1CCOCC1	G9a inh inconclusive
COc1ccc(Cl)cc1C(=O)NNC(=O)C1COc2ccccc2O1 (stereo not given)	JMJD2A Tudor inh 22µM
CSc1ccc(NC(=O)N2CC=C(n3c(=O)[nH]c4ccccc43)CC2)cc1	BAZ2B block inconclusive, JMJD2A Tudor inh inconclusive, G9a inh inconclusive
Cc1c(Cc2ccc3c(c2)OCO3)sc(NC(=O)c2ccc3ccccc3c2)c1C(N)=O	Sfp inh 12.6µM, G9a inh 6.31µM
O=C(O)CSc1cc(NS(=O)(=O)c2cccc([N+](=O)[O-])c2)c2ccccc2c1O	BAZ2B block inconclusive, Sfp inh 2.8µM, G9a inh 2.5µM, HP1b chromo inh 10µM
C#CCOCCOCCOCCNc1nc(N2CCN(C(=O)CCCCCCCCCCNC(=O)Cn3cc(CCCCCN)nn3)CC2)nc(N2CCN(C(=O)CCCCCCCCCCNC(=O)Cn3cc(CCCCCN)nn3)CC2)n1	BAZ2B block 56µM, JMJD2A Tudor inh 56µM, HP1b chromo inh inconclusive (no result: Sfp inh)
O=C(CSc1nnc(-c2ccncc2)n1Cc1ccco1)Nc1cccc(O)c1	none (no result: G9a inh)
CCC(C(=O)OC)n1cnc2c(cnn2-c2ccc(Cl)cc2)c1=O (stereo not given)	none
CCN1C[C@@H]2[C@@H]3C(=O)N(Cc4ccccc4)C(=O)[C@@H]3[C@](CC)(C1=O)N2C(=O)c1ccc(C(C)(C)C)cc1	none (no result: BAZ2B block, Sfp inh, G9a inh)
CCCc1nn2c(=O)cc(COC(=O)c3ccc(NC(=O)CCc4ccccc4)cc3)nc2s1	JMJD2A Tudor inh inconclusive (no result: Sfp inh)
c1ccc(Cn2nnc3ccccc32)cc1	none
Cc1cc(C)c2nc(SCC(=O)NCC3CCCO3)c(C#N)cc2c1 (stereo not given)	BAZ2B block inconclusive
Cc1ccc(C(=O)Nc2c(-c3cccs3)nc3cc(C)ccn23)cc1	none
CC(=O)c1c(C(=O)O)[nH]c(C(=O)O)c1C	BAZ2B block inconclusive, G9a inh 16µM
O=C(NCc1ccccc1Br)c1ccc2c(c1)nc1n2CCOC1	none (no result: Sfp inh)
C[C@@H]1CN([C@H](C)CO)C(=O)c2cccc(NC(=O)Nc3ccc(C(F)(F)F)cc3)c2O[C@H]1CN(C)S(=O)(=O)c1cccs1	none (no result: BAZ2B block, Sfp inh, G9a inh)
CCCC(C)C(=O)Nc1nc(C)c(-c2csc(Nc3ccccc3OC)n2)s1 (stereo not given)	BAZ2B block inconclusive, JMJD2A Tudor inh inconclusive, Sfp inh inconclusive, G9a inh 7.9µM
CC(=O)/C(=N\Nc1ccccc1Cl)Sc1nnc(-c2ccccc2)n1-c1ccccc1	G9a inh 8.9µM
c1ccc(CNc2ccc3c(c2)ncn3C2CCCCC2)nc1	BAZ2B block 20µM, JMJD2A Tudor inh 25.1µM, G9a inh 7.94µM
CC(C)CC1Nc2ncnc(N3CCN(c4ccccn4)CC3)c2N(Cc2ccc(Br)cc2)C1=O (stereo not given)	G9a inh inconclusive (no result: Sfp inh)
COc1ccc(NCC(=O)N/N=C/c2cc([N+](=O)[O-])ccc2N2CCCC2)cc1	BAZ2B block inconclusive, JMJD2A Tudor inh inconclusive, G9a inh 8.91µM, HP1b chromo inh inconclusive
CCCCn1c(N2CCC(Cc3ccccc3)CC2)nc2c1c(=O)[nH]c(=O)n2C	BAZ2B block inconclusive, JMJD2A Tudor inh 50.1µM, Sfp inh inconclusive, G9a inh inconclusive, HP1b chromo inh inconclusive
CCOC(=O)COc1ccc(/C=C2/SC(=Nc3ccccc3)N(Cc3cccnc3)C2=O)cc1OC	BAZ2B block inconclusive, Sfp inh inconclusive, G9a inh inconclusive
O=C(c1cc2ccccc2cc1O)N1CCN(c2ccccc2O)CC1	JMJD2A Tudor inh inconclusive, G9a inh 44.7µM (no result: Sfp inh)
CCOC(=O)c1c(NC(=O)c2cc(C(C)C)on2)sc(C(C)=O)c1C	G9a inh 7.9µM!
COc1ccc2[nH]c(C)c(C(=O)CN3CCc4cc(OC)c(OC)cc4C3)c2c1	G9a inh 50.1µM
COc1ccccc1N1CCN(C(=O)CC(NC(=O)c2ccccc2Cl)c2ccccc2)CC1 (stereo not given)	G9a inh 44.7µM (no result: Sfp inh)
COc1ccc(-c2nn(-c3ccccc3)cc2/C=C/C(=O)OCC(=O)Nc2ccccc2C#N)cc1	none
Cc1cccc(C)c1NC(=O)CN(C)C(=O)CN1C(=O)NC2(CCCC2)C1=O	none (no result: Sfp inh)
O=C(NCc1ccccc1)c1nc[nH]c1C(=O)NCc1ccccc1	BAZ2B block inconclusive, G9a inh 50.1µM
CCc1ccc(S(=O)(=O)/N=C2\C=C(Nc3ccc(C(=O)O)cc3)C(=O)c3ccccc32)cc1	BAZ2B block 7.94µM, JMJD2A Tudor inh 28.2µM, G9a inh 8.91µM, HP1b chromo inh inconclusive
O=C1CC(c2ccco2)Cc2nc(N3CCc4ccccc4C3)ncc21 (stereo not given)	BAZ2B block inconclusive, Sfp inh 25µM, G9a inh 45µM
OCCCc1cn(CC2CCCCC2)nn1	G9a inh inconclusive
Cc1ccc2nc(-c3ccc(C)o3)c(Nc3ccccc3)n2c1	none (no result: BAZ2B block, Sfp inh, G9a inh)
CC1=NOC(=O)/C1=C/c1ccc(-c2ccc(Cl)cc2)o1	BAZ2B block inconclusive, Sfp inh 31.6µM, G9a inh 4.47µM (no result: JMJD2A Tudor inh, HP1b chromo inh)
Cc1cc(C)c(O)c(N)c1	BAZ2B block inconclusive, Sfp inh 20µM, G9a inh 2.2µM (no result: JMJD2A Tudor inh, HP1b chromo inh)
COC(=O)c1cn(Cc2c(C)cc(C)cc2C)nn1	none
